Experimental findings from PubChem BioAssay are described below.

Experiment [1] is described as follows: liver-stage malaria parasite growth inhibition, primary screen, cell-based, HepG2, luciferase luminescence, HepG2 viability (AID 624349).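 Note: 100% = mean of DMSO negative control wells on the same plate.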 The note with it: P. berghei liver stage in HepG2, luciferase luminescence, concentration not given here; parasite load remaining: stronger effect = lower value; viability: measured here: HepG2 viability without parasites.
Experiment [2] can be described thus: stimulators of nuclear beta-catenin in C2C12, primary screen, imaging, WNT3A-conditioned medium, mouse C2C12, NPC library (AID 1117326; in the data active = nuclear beta-catenin stimulation mostly above about 4.2%, no sharp cut-off; inactive = mostly below about 10%). The note with it: stronger effect = higher value.
Experiment [3] is described as follows: stimulators of insulin release from INS-1E, primary screen, cell-based, 5 mM glucose, NPC library (AID 1117329;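 active = compound raises insulin release from rat beta cells at 5 mM glucose, no numeric limit stated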). The note with it: rat INS-1E insulin secretion, at 10 µM, stronger effect = higher value.
A short description of experiment [4]: growth inhibition of GSK3B-pretreated HCT116 cells – cell-based, CellTiter-Glo, 0.2 to 20 µM (AID 1117336;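 active = compounds lowering colon cancer cell viability after pretreatment blocking the GSK3B kinase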). The note with it: HCT116 viability after GSK3B inhibitor, at 20 µM, stronger effect = higher value. Background: ATP-based viability assays read luminescence as a measure of living cells.
The nature of experiment [5]: inhibition of endothelial tube formation, primary screen, imaging, VEGF stimulated, CD31 staining, tube area, NPC library (AID 1117340;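 active = compound that reduces growth-factor-driven endothelial tube area in a mixed cell culture, no cutoff stated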). The note with it: VEGF-stimulated ADSC/ECFC co-culture, at 10 µM, stronger effect = higher value.
Experiment [6] in a line: glucagon-like peptide 1 release enhancers, primary assay, NCI-H716 cell line, NPC library (AID 1117341;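 active = compound raises GLP1 secretion from the human gut endocrine cells, with no numeric limit stated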). The following applies: NCI-H716 cells, at 10 µM, stronger effect = higher value.
A short description of experiment [7]: HCT116 colon cancer cell growth inhibition, primary screen, CellTiter-Glo luminescence, NPC library (AID 1117342;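 active = compounds that lower survival of HCT116 colon cancer cells in the luminescence readout, no numeric limit stated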). The note with it: at 20 µM (top of the series).
Experiment [8] in a line: CellTiter-Glo luminescent readout of SW480 viability loss, NPC library primary (AID 1117343;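 active = compounds that lower viability of the colon cancer cells in the luminescence readout, with no numeric limit stated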). The note with it: CellTiter-Glo luminescence; at 20 µM (top of the series) unless noted.
Experiment [9] in a line: decreased DLD-1 cellular survival, CellTiter-Glo luminescent readout, NPC compound collection, primary HTS (AID 1117346;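 active = compounds that lower survival of DLD-1 colon cancer cells in the luminescence readout, no cutoff given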). The following applies: DLD-1 viability, CellTiter-Glo luminescence; at 20 µM (top of the series).
Experiment [10] can be described thus: differential killing of epithelial or mesenchymal cells, primary screen, imaging, PC-3E GFP, TEM4-18 mCherry, co-culture (AID 1345086;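 active = compounds killing one labelled cell type while sparing the other, by normalised counts and ratio limits, not self-fluorescent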;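 for all read-outs here: cells exposed to compound for 72 h before imaging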;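 for red/green cell ratio (normalised): normalised mesenchymal count divided by normalised epithelial count so high means epithelial killing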). The note with it: imaging cell counts, at 1 µM; for red/green cell ratio (normalised): actives lie on both sides, counts scaled to control wells, 1 = unselective.
Experiment [11] in a line: sensitizers of A549 cells to miR-34 induction, primary screen, imaging, A549 dox-inducible miR-34, nuclei and caspase counts (AID 1347080;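 active = compounds whose cell count with miR-34 switched on is under 0.7 times the count with it off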). The note with it: A549 miR-34 inducible, Hoechst nuclei count, 48 h.
Experiment [12] is described as follows: survival rescue of mitochondrial mutant cells in low glucose, primary screen, MELAS cybrids, Rieske KO mouse fibroblasts, CellTiter-Glo (AID 1508586;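 active = mean z-score across replicates of 1.96 or higher in either the MELAS or the Rieske mutant cell line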;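 note: z relative to plate mean and SD of compound and empty wells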).
Experiment [13] has as its target NAD(+) hydrolase SARM1 (Homo sapiens) (UniProt Q6SZW1). Kind of experiment: SARM1 TIR NADase inhibitors, cell lysate, NAD-Glo luminescence (AID 1508614;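 active = compound whose remaining NAD level is above about 45 nM, limit read from the data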;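 note: higher remaining NAD means stronger inhibition of SARM1 NADase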). The note with it: SAM-TIR HEK293T lysate NADase, at 1 µM, stronger effect = higher value.
A short description of experiment [14]: hESC survival regulators, cell-based (AID 493140; call rule not given here;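 note: cells exposed to compounds for four days before counting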). The following applies: human embryonic stem cell survival screen; stronger effect = higher value.
The mark [15] stands for this setting: measured here: epithelial PC-3E GFP cell survival.
Setting [16] is: measured here: mesenchymal TEM4-18 mCherry cell survival.
Setting [17] is: stronger effect = lower value, cell number ratio, induced over uninduced.
Where [18] appears, read: measured here: relative caspase fold change +Dox/-Dox.
Setting [19] is: measured here: total cells with miR-34 induction, stronger effect = lower value.
Where [20] appears, read: measured here: total cells without miR-34 induction.
Where [21] appears, read: MELAS cybrid survival, CellTiter-Glo 48 h, stronger effect = higher value.
Where [22] appears, read: Rieske KO mouse fibroblast survival, CellTiter-Glo 72 h.

Several values for one entry are separate records, joined by “and”; a condition that tells them apart may be missing. Equal entries are not always repeated. A structure can be active in one record and inactive in another. Activity calls are given as the source filed them. Cut-off read from the data, not from the text of the source, unless noted: active = parasite load remaining mostly below about 12% (no sharp cut-off); inactive = mostly above about 10%.

NAD(+) hydrolase SARM1 (Homo sapiens), sequence (Q6SZW1 whole entry, looked up): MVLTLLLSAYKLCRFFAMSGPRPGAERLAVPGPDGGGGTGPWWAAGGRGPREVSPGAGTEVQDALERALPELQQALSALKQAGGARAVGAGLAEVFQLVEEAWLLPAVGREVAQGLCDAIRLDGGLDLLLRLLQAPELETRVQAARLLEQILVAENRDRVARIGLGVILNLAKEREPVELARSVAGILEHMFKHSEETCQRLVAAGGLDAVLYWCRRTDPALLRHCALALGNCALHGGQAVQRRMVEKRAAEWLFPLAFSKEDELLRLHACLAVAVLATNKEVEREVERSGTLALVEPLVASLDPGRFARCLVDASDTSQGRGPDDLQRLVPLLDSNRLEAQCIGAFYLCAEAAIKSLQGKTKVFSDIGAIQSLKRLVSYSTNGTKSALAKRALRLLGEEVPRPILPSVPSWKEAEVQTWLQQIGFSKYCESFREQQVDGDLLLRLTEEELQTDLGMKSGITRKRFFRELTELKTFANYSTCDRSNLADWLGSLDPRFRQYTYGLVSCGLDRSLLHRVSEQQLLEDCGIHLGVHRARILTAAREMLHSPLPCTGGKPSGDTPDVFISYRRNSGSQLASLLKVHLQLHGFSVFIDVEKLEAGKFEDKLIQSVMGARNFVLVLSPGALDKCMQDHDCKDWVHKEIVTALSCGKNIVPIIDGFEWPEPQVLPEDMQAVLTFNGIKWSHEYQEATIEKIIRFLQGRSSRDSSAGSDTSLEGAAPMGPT

Turning to `CC(C)Cn1cnc2c(N)nc3ccccc3c21`, the parasite load remaining in [1] was 11.9% (inactive). In addition, the viability (usually a read-out of living cells in per cent, often relative to untreated cells) in experiment [1] came out at 62.5%. The nuclear beta-catenin stimulation in experiment [2] (at 10 µM) was 1.6% (inactive); in [2] (stimulation, at 2 µM), 0.2%. In addition, the insulin secretion stimulation in experiment [3] is 0% (inactive). Also, the viability decrease in experiment [4] was -1.15% (inactive). In experiment [5], the tube area decrease was -3.6% (inactive). Moreover, the GLP1 secretion stimulation in [6] was 0.6% (inactive). Moreover, the inhibition of viability in experiment [7] is -6.6% (inactive). Also, the viability decrease (inhibition) in experiment [8] is 49.5% (inactive); in experiment [9], 0.7% (inactive). Besides, the red/green cell ratio (normalised) in [10] was 1.33 (inactive). Further, the figures for the normalised cell number in experiment [10] (setting [15]) and in experiment [10] (setting [16]) were 1.11 and 1.48, respectively. Moreover, the fold change in [11] (setting [17]) is 0.846 (inactive); in experiment [11] (setting [18]), 0.971. In addition, the cell count in experiment [11] (setting [19]) amounted to 9200; in experiment [11] (setting [20]), 10900. Further, the z-score in experiment [12] (setting [21]) is 0.0496 (inactive) and 0.611 (inactive); in experiment [12] (setting [22]), 0.716 and 0.772. For the same molecule, in experiment [13], the remaining NAD is 10 nM (inactive).

In the case of `COc1cccc2c1C(=O)c1c(O)c3c(c(O)c1C2=O)C[C@@](O)(C(C)=O)C[C@@H]3O[C@H]1C[C@H](N)[C@H](O)[C@H](C)O1`, in experiment [1], the parasite load remaining is -58.1% (inactive) and -0.15% (inactive) and 3.79% (active). In experiment [1], the viability is 28.9% and 25.6% and 228%. Besides, the nuclear beta-catenin stimulation was 61.7% (active) in experiment [2] (at 10 µM) and 102% in experiment [2] (stimulation, at 2 µM). Besides, the insulin secretion stimulation in experiment [3] is -0.6% (inactive). The viability decrease in [4] was 65.5% (active). The tube area decrease in experiment [5] is -9.1% (active). In addition, in [6], the GLP1 secretion stimulation is 3.4% (inactive). In experiment [7], the inhibition of viability is 88.6% (active). For the same molecule, the figures for the viability decrease (inhibition) in [8] and in [9] were 127% (active) and 93.9% (active), respectively. Moreover, in experiment [10], the red/green cell ratio (normalised) is 2.72 (active). Further, the values for the normalised cell number in experiment [10] (setting [15]) and in experiment [10] (setting [16]) were 0.23 and 0.62, respectively. Moreover, the fold change was 0.88 (inactive) and 0.929 (inactive) and 0.993 (inactive) in [11] (setting [17]); 0.91 and 1.93 and 1.28 in [11] (setting [18]). For the same molecule, the cell count is 2140 and 2610 and 2580 in [11] (setting [19]); 2420 and 2800 and 2590 in experiment [11] (setting [20]). The z-score is -1.94 (inactive) and 4.97 (active) in [12] (setting [21]); -1.44 and -0.671 in experiment [12] (setting [22]). For the same molecule, the remaining NAD in [13] is 10 nM (inactive).

Consider `CC(=O)c1ccc2c(c1)N(CCCN(C)C)c1ccccc1S2`, for which the survival in [14] was 4.75 (inactive). Besides, the parasite load remaining in experiment [1] was 84% (inactive) and 65.2% (inactive) and 28% (inactive). Besides, the viability in experiment [1] is 104% and 77.6% and 98.4%. Also, the nuclear beta-catenin stimulation is 0.3% (inactive) in [2] (at 10 µM) and 1.4% in experiment [2] (stimulation, at 2 µM). The insulin secretion stimulation in experiment [3] is 17.4% (inactive). Further, in experiment [4], the viability decrease is 50.2% (active). Also, the tube area decrease in experiment [5] is 12.5% (inactive). Moreover, the GLP1 secretion stimulation in experiment [6] is 11.1% (inactive). Besides, the inhibition of viability in experiment [7] is 55.9% (active). Besides, the viability decrease (inhibition) in [8] was 110% (active); in experiment [9], 24.9% (inactive). The red/green cell ratio (normalised) in [10] is 0.9 (inactive). For the same molecule, the normalised cell number in experiment [10] (setting [15]) turned out to be 0.98; in [10] (setting [16]), 0.88. For the same molecule, the fold change in experiment [11] (setting [17]) is 0.938 (inactive) and 0.873 (inactive) and 0.834 (inactive); in experiment [11] (setting [18]), 0.931 and 1.11 and 5.05. The cell count in experiment [11] (setting [19]) is 3460 and 8350 and 10600; in experiment [11] (setting [20]), 3690 and 9570 and 12700. Further, the z-score was -0.172 (inactive) in experiment [12] (setting [21]) and 0.00604 in [12] (setting [22]). Moreover, the remaining NAD in experiment [13] was 10 nM (inactive).
